For 21 compounds, Potency and activity change, negative = inhibition results are on record in PubChem BioAssay (NCATS).

Inconclusive results are not listed. Activity calls are given as the source filed them. Unless noted, calls come from the whole dose curve.

Experiment [1] in a line: qHTS for Inhibitors of the Functional Ribonucleoprotein Complex (vRNP) of Lassa (LASV) Arenavirus: LASV Primary Screen - GLuc reporter signal (AID 1347082; calls by dose curve; tested in HEK293 reporter line; note: nearly all actives have a fitted effect of over 60% in size; note: potency is the fitted concentration of half-maximal effect; for activity change, negative = inhibition: % is set by controls: 0 for no effect and ±100 for the full control effect). On the technique in general: In qHTS, concentration-response curves come from the screen itself.
Experiment [2] is described as follows: qHTS for Inhibitors of the Functional Ribonucleoprotein Complex (vRNP) of Lassa (LASV) Arenavirus: Viability assay - alamar blue signal for LASV Primary Screen (AID 1347083; calls by dose curve; tested in HEK293 reporter line; note: nearly all actives have a fitted effect of over 80% in size; note: potency is the fitted concentration of half-maximal effect).
The nature of experiment [3]: qHTS for Inhibitors of the Functional Ribonucleoprotein Complex (vRNP) of Lymphocytic Choriomeningitis Arenaviruses (LCMV): Viability assay - alamar blue signal for LCMV Primary Screen (AID 1347085; calls by dose curve; tested in HEK293 reporter line; note: nearly all actives have a fitted effect of over 80% in size; note: potency is the fitted concentration of half-maximal effect).
Experiment [4] has as its target Nucleoprotein (Lymphocytic choriomeningitis virus (strain Armstrong)) (UniProt P09992). Nature of the experiment: qHTS for Inhibitors of the Functional Ribonucleoprotein Complex (vRNP) of Lymphocytic Choriomeningitis Arenaviruses (LCMV): LCMV Primary Screen - GLuc reporter signal (AID 1347086). For activity change, negative = inhibition: % is set by controls: 0 for no effect and ±100 for the full control effect. Note: nearly all actives have a fitted effect of over 70% in size. Note: potency is the fitted concentration of half-maximal effect.
A short description of experiment [5]: Cytotoxicity counterscreen for inhibitors of SARS-CoV-2 cell entry (AID 1645845). Note: nearly all actives have a fitted effect of over 50% in size. The gist of the method:
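HEK293-ACE2 cells (Expi293F stably expressing human ACE2) seeded overnight, then compound for 1 h plus 48 h at 37C. Viability as ATP content by luminescence; normalized to wells with cells and media-only wells.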
In general terms: Counterscreens check selectivity or assay interference.

A short description of experiment [6]: Primary qHTS to identify inhibitors of SARS-CoV-2 cell entry (AID 1645846). Note: nearly all actives have a fitted effect of over 45% in size. The settings on record: activity change, negative = inhibition: at 57.1 µM (top of the series) unless noted. The gist of the method:
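HEK293-ACE2 (Expi293F, stable hACE2), 1500 cells/well, o/n 37C; cpd 23 nL pin, 1 h; MLV-PP w/ SARS-CoV-2-S (Wuhan-Hu-1, Δ19 C-term); 48 h 37C; Bright-Glo luminescence; normalized vs S-PP and bald PP.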

Chain of Nucleoprotein (Lymphocytic choriomeningitis virus (strain Armstrong)) (P09992 whole entry, looked up): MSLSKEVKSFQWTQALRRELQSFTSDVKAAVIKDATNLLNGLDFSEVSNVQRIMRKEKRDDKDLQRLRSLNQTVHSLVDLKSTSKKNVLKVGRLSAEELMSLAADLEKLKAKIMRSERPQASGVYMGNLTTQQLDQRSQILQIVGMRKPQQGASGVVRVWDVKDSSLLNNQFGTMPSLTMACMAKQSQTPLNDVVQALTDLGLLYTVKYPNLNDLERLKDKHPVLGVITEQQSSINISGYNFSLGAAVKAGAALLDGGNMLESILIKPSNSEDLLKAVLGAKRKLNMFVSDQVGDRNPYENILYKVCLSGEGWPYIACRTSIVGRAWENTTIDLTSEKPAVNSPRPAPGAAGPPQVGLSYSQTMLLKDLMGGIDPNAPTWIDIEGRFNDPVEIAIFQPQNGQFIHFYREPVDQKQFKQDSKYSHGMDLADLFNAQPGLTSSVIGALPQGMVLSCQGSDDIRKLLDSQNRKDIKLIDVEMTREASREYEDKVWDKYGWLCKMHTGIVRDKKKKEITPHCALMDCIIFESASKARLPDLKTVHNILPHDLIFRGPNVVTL

As to `N#CC1(c2ccc(NC(=O)c3cccnc3NCc3ccncc3)cc2)CCCC1`, the Potency entry in experiment [1], in experiment [2], in experiment [3], in experiment [4], in experiment [5] and in experiment [6] was “inactive” in each case.

Regarding `O=[N+]([O-])c1cn2c(n1)OC[C@@H](OCc1ccc(OC(F)(F)F)cc1)C2`, the Potency result in experiment [1], in experiment [2], in experiment [3], in experiment [4] and in experiment [5] was “inactive” throughout. Besides, the activity change, negative = inhibition in experiment [6] was -9.12%.

As for `c1ccc2c(Oc3nc(Nc4ccc(N5CCOCC5)cc4)c4ncn(C5CCCCC5)c4n3)cccc2c1`, the Potency result in experiment [1], in experiment [2], in experiment [3], in experiment [4] and in experiment [5] was “inactive” in each case. Besides, the activity change, negative = inhibition in experiment [6] is -17.3%.

As to `C=C(C)[C@@H]1CC[C@]2(C)CC[C@]3(C)[C@H](CC[C@@H]4[C@@]5(C)CC[C@H](O)C(C)(C)[C@H]5CC[C@]43C)[C@@H]12`, the Potency result in experiment [1], in experiment [2], in experiment [3], in experiment [4], in experiment [5] and in experiment [6] was “inactive” throughout.

As to `C[C@H](NC(=O)C(=O)Nc1ccccc1C(C)(C)C)C(=O)N[C@@H](CC(=O)O)C(=O)COc1c(F)c(F)cc(F)c1F`, the Potency entry in experiment [1], in experiment [2], in experiment [3], in experiment [4] and in experiment [5] was “inactive” in each case. Besides, the activity change, negative = inhibition in experiment [6] is -42.2%.

For `Clc1ccc2c(N3CCN(CCCN4CCN(c5ccnc6cc(Cl)ccc56)CC4)CC3)ccnc2c1`, the Potency result in experiment [1], in experiment [2], in experiment [3], in experiment [4] and in experiment [5] was “inactive” each time. Besides, the activity change, negative = inhibition in experiment [6] was -11.2%.

`CC(C)[C@H](O)C(=O)N[C@@H](C)C(=O)N[C@@H]1C(=O)N(C)CCc2ccccc21`: the Potency result in experiment [1], in experiment [2], in experiment [3], in experiment [4] and in experiment [5] was “inactive” each time. In addition, in experiment [6], the activity change, negative = inhibition was found to be 4.11%.

With `COc1nccc(-c2c(-c3ccc(F)cc3)ncn2C2CCNCC2)n1`, the Potency result in experiment [1], in experiment [2], in experiment [3], in experiment [4], in experiment [5] and in experiment [6] was “inactive” in each case.

Consider `COc1c(N2C[C@@H]3CCCN[C@H]3C2)c(F)cc2c(=O)c(C(=O)O)cn(C3CC3)c12`, for which the Potency entry in experiment [1], in experiment [2], in experiment [3], in experiment [4] and in experiment [5] was “inactive” each time. For the same compound, in experiment [6], the activity change, negative = inhibition came out at 2.05%.

On to `C[C@H]1COC2=C1C(=O)C(=O)c1c2ccc2c1CCCC2(C)C`, for which the Potency entry in experiment [1], in experiment [2], in experiment [3], in experiment [4] and in experiment [5] was “inactive” each time. In addition, the activity change, negative = inhibition in experiment [6] was -2.76%.

Consider `Cc1cnc(C(=O)O)c[n+]1[O-]`, for which the Potency entry in experiment [1], in experiment [2], in experiment [3], in experiment [4] and in experiment [5] was “inactive” in each case. Besides, the activity change, negative = inhibition in experiment [6] is -9.41%.

On to `O=c1ccn([C@@H]2O[C@H](CO)[C@H](O)[C@@H]2F)c(=O)[nH]1`, for which the Potency in experiment [1] is 4.85 µM (active); in experiment [2], 6.11 µM (active); in experiment [3], 4.32 µM (active); in experiment [4] it was 3.06 µM (active). Moreover, the Potency entry in experiment [5] is “inactive”. The activity change, negative = inhibition in experiment [6] was -22.4%.

For the compound `COc1ccc(CC2=NN3C([C@@H](CCc4ccccc4)[C@@H](C)O)=NC(C)C3C(=O)N2)cc1OC` (stereo partly specified), the Potency result in experiment [1], in experiment [2], in experiment [3], in experiment [4], in experiment [5] and in experiment [6] was “inactive” throughout.

In the case of `CC(C)(O)CCc1ccc(OCc2cc(-c3cccc(OC(F)F)c3)c3ncccc3c2)cc1`, the Potency entry in experiment [1], in experiment [2], in experiment [3], in experiment [4] and in experiment [5] was “inactive” each time. Besides, the activity change, negative = inhibition in experiment [6] was -16.6%.

Regarding `CN(C)c1ccc(-c2nc3ncc(Cl)c(N4CCN(CC(=O)Nc5nccs5)CC4)c3[nH]2)cc1`, the Potency result in experiment [1], in experiment [2], in experiment [3], in experiment [4] and in experiment [5] was “inactive” throughout. For the same compound, the activity change, negative = inhibition in experiment [6] was -16% [at 27.1 µM].

As to `O=C(Nc1ccccc1Br)N[C@@H]1CCN(c2ccc(C(F)(F)F)cn2)C1`, the Potency entry in experiment [1], in experiment [2], in experiment [3], in experiment [4] and in experiment [5] was “inactive” throughout. Moreover, in experiment [6], the activity change, negative = inhibition was -27.3%.

`OCc1ccc(-c2ccc(-c3ccc(CO)s3)o2)s1`: the Potency entry in experiment [1], in experiment [2], in experiment [3], in experiment [4], in experiment [5] and in experiment [6] was “inactive” each time.

Regarding `C=Cc1c(C)c2cc3nc(cc4[nH]c(cc5nc(cc1[nH]2)C(C)=C5CCC(=O)O)c(CCC(=O)OC)c4C)[C@@]1(C)C3=CC=C(C(=O)OC)[C@H]1C(=O)OC`, the Potency is 1.72 µM (active) in experiment [1], 0.344 µM (active) in experiment [2], 0.172 µM (active) in experiment [3] and 0.217 µM (active) in experiment [4]. In addition, the Potency entry in experiment [5] and in experiment [6] was “inactive” throughout.

In the case of `CNc1nc(Nc2ccc(C(=O)N3CCOCC3)cc2OC)ncc1Cl`, the Potency result in experiment [1], in experiment [3], in experiment [4], in experiment [5] and in experiment [6] was “inactive” throughout. The Potency in experiment [2] was 24.3 µM (active).

For the compound `c1cc(-c2sc(-c3ccncc3)c(-c3ccncc3)c2-c2ccncc2)ccn1`, the Potency entry in experiment [1], in experiment [2], in experiment [3], in experiment [4], in experiment [5] and in experiment [6] was “inactive” throughout.

With `CNC(=O)c1cc(COc2nnc(Nc3ccc(Cl)cc3)c3ccoc23)ccn1`, the Potency entry in experiment [1], in experiment [2], in experiment [3], in experiment [4] and in experiment [5] was “inactive” each time. Further, the activity change, negative = inhibition in experiment [6] is -17%.
